From PubChem BioAssay
EPAC2 antag = Validation qHTS for antagonist of cAMP-regulated guanine nucleotide exchange factor 4 (EPAC2) | EPAC2 Rap1B BODIPY-GDP exchange, fluorescence | Rap guanine nucleotide exchange factor 4 (Homo sapiens), Q8WZA2 | Potency, µM (series often up to 112 µM), for inactives: at the top dose activity, negative = inhibition, actives largely listed as inhibitors | 16,000 compounds, 1.7% hits;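 also: 100% = activation by cAMP agonist control; nearly all actives have a fitted effect of over 40% in size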
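Fluorescent exchange read-out: 100 nM EPAC2 with 250 nM RAP1B–BODIPY-GDP and 50 uM GDP; BODIPY-GDP release lowers fluorescence. Read at 480/540 nm every 5 min for 30 min at room temperature; normalized to 6.5 mM cAMP.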
EPAC1 ag val = Validation qHTS for agonist of cAMP-regulated guanine nucleotide exchange factor 3 (EPAC1); Potency, µM, for inactives: max response, positive = active, most hits filed as activators; EPAC1 Rap1b BODIPY-GDP exchange, fluorescence; 16,000 compounds, 1% hits; also: nearly all actives have a fitted effect of over 70% in size
* hit, by the source's call; i = inactive; u = inconclusive; ! = not confirmed by another sample; [ ] = dose if it differs, or a comment. In the library only some 2.9% were active in any assay of this set; here they are far more common. Calls follow the shape of the dose curve; as a rule, active = well fitted curve in the direction sought with a large enough effect; inconclusive = small, poorly fitted or top-dose-only effect, or another doubt; inactive = no such curve, though single readings can be large; an effect the other way counts as inactive or inconclusive. Unless noted, % is scaled to controls: 0 for no effect and ±100 for the full control effect; potency is read from the fitted curve at half-maximal effect.

SMILES	EPAC2 antag	EPAC1 ag val
COc1cccc(-c2nc(NCc3ccc(OC)cc3OC)c3ccccc3n2)c1	-21.1%	u
O=c1c(O)cc(C2Oc3cc(O)cc(O)c3CC2O)cc2c(C3Oc4cc(O)cc(O)c4CC3O)cc(O)c(O)c12 (configuration not stated)	20µM*	-32.9%
CCCC[C@@]1(C2CCCC2)Cc2cc(OCC(=O)O)c(Cl)c(Cl)c2C1=O	14.1µM*	-6.3%
Cc1ccc(C)c(S(=O)(=O)NCc2nc(N3CCCC3)c3cc(Cl)ccc3n2)c1	-27.4%	17.8%
CN(Cc1ccco1)c1ncnc2ccc(-c3ccoc3)cc12	44.7µM*	-14.2%
O=C(O)C1=CC(=C(c2ccc(O)c(C(=O)O)c2)c2ccc(O)c(C(=O)O)c2)C=CC1=O	39.8µM*!	u
O=C(c1ccco1)N1CCC2(CCCN(c3cccc(-c4ccccc4)c3)C2)CC1	-14.6%	u
N#CCCn1c(=O)cnc2cnc(OCc3ccccc3)nc21	-24.8%	11.3%
Cc1noc(C)c1CC(=O)NCC1Cc2cc(-c3cccc(OC(F)(F)F)c3)ccc2O1 (configuration not stated)	u	-12.9%
CC(=O)c1ccc(F)c(-c2cc(C)cc3c2OC(CNC(=O)Cc2ccc4c(c2)OCO4)C3)c1 (configuration not stated)	u	18.9%
COc1cc(/C=C/C(=O)O[C@H]2CC[C@]34C[C@]35CC[C@]3(C)[C@@H]([C@H](C)CCC=C(C)C)CC[C@@]3(C)[C@@H]5CC[C@H]4C2(C)C)ccc1O	35.0%	-166.7%
Cc1cc(CC(C)CC(C)(C)C)n(O)c(=O)c1 (configuration not stated) (tested in a mixture with another compound)	u	-65.8%
CC(C)N1CCN(c2ccc(OC[C@H]3CO[C@](Cn4cncn4)(c4ccc(Cl)cc4Cl)O3)cc2)CC1	-7.5%[56.6 µM]	-3.4%
CC(C)(Sc1ccc(CCN(CCCCC2CCCCC2)C(=O)NC2CCCCC2)cc1)C(=O)O	44.7µM*!	-4.1%
CC(=O)N1CCC2(CCCN(c3ccc(-c4ccccc4)cc3)C2)CC1	u	100µM*
CCCCC(=O)OCC(=O)[C@]1(O)Cc2c(O)c3c(c(O)c2[C@@H](O[C@H]2C[C@H](NC(=O)C(F)(F)F)[C@H](O)[C@H](C)O2)C1)C(=O)c1c(OC)cccc1C3=O	-3.6%	-7.8%
O=C[C@H](O)[C@@H](O)[C@H](O[C@H]1O[C@H](CO)[C@@H](O[C@H]2O[C@H](CO)[C@@H](O)[C@H](O)[C@H]2O)[C@H](O)[C@H]1O)[C@H](O)CO	11.9%	3.4%
COc1ccccc1CNc1nc(-c2cccnc2)nc2ccccc12	-22.4%	89.1µM*
COc1cccc(Nc2ncc3nc(C)c(=O)n(C[C@H]4CCCO4)c3n2)c1	-11.1%	5.7%
COC(=O)C1=C(C)NC(C)=C(C(=O)OCCCN2CCC(c3ccccc3)(c3ccccc3)CC2)[C@H]1c1cccc([N+](=O)[O-])c1	u	13.1%
CSc1nnc(CCNC(=O)/C=C/c2cccc(F)c2)n1-c1ccc(F)cc1	-29.2%	-11.4%
CCOC(=O)C1=C(C)NC(C)=C(C(=O)OC)C1c1cccc([N+](=O)[O-])c1 (configuration not stated)	7.94µM*!	0.1%
CC(=O)c1ccc(F)c(-c2cc(C)cc3c2OC(CNC(=O)c2csc(C)n2)C3)c1 (configuration not stated)	-31.6%	8.3%
CC(=O)N[C@@H](Cc1c[nH]c2ccccc12)C(=O)OCc1cc(C(F)(F)F)cc(C(F)(F)F)c1	44.7µM*!	4.6%
Nc1nc(NC2CC2)c2ncn([C@@H]3C=C[C@@H](CO)C3)c2n1	2.0%	-15.3%
SMILES	EPAC2 antag	EPAC1 ag val
CN(C)c1ncnc2ccc(-c3ccoc3)cc12	-29.4%	-23.1%
CC(C)c1c(O)ccc2c1CCC1[C@@](C)(CO)CCC[C@@]21C (some centres not stated)	-22.1%	28.5%
C[C@@H]1C/C=C/C=C/C=C/C=C/[C@H](O[C@@H]2O[C@H](C)[C@@H](O)[C@H](N)[C@@H]2O)C[C@@H]2O[C@](O)(C[C@@H](O)C[C@H]3O[C@@H]3/C=C/C(=O)O1)C[C@H](O)[C@H]2C(=O)O	1.4%	-19.4%
COc1ccc(OC)c(/C=C/c2nc3ccccc3nc2C)c1	u	100µM*
CN(C)CC(C)(O)c1ccc2c(c1)CN(Cc1cn(C)c3ccccc13)CCO2 (configuration not stated)	2.0%	0.1%
COc1ccccc1-c1cc(N(C)Cc2ccco2)ncn1	u	-26.9%
O=S1(=O)CCOC[C@H](CC2CCCCC2)N1Cc1ccccc1F	u	-21.3%
O=c1c(O)c(-c2ccccc2)oc2cc(O)cc(O)c12	u	6.0%
CCCN1CCC(=O)N([C@H](COc2ccccc2)Cc2ccccc2)CC1	16.3%	4.6%
CC(C)CC1C(=O)N2CCCC2C2(O)O[C@@](NC(=O)C3C=C4c5cccc6[nH]c(Br)c(c56)CC4N(C)C3)(C(C)C)C(=O)N12 (some centres not stated)	-19.3%	u
COc1ccc(OC)c2c(/C=C/c3c[nH]c4ccccc34)ccnc12	-9.1%	-26.6%
COc1ccccc1-c1ccc2ncnc(N(C)Cc3ccco3)c2c1	50.1µM*	u
